Screens deposited in PubChem BioAssay by Broad Institute.
Hits are enriched below; roughly 2.1% of the tested compounds scored in any of these assays.
Casp6 inh: caspase-6 (human) enzyme inhibition. P55212. purified caspase-6, Z-VEID-R110 cleavage fluorescence. inhibition, % at 12.5 µM. hit rate 0.53% among 350,000;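 active means mean inhibition across replicates at least about 35%, with every replicate also reaching that limit, limit read from the data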
Target sequence (P55212 24-179 limits assumed): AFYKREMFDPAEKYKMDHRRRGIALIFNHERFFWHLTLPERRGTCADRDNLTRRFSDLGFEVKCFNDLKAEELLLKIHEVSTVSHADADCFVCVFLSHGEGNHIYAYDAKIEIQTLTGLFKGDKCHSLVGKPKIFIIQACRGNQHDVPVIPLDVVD
Target sequence (P55212 194-293 limits assumed): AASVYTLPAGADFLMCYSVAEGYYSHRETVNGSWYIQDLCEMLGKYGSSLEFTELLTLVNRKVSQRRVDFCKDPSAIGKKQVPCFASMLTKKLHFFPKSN
PfHsp90 set2: reduces growth (ATP signal) of yeast expressing P. falciparum Hsp90 | S. cerevisiae expressing PfHsp90, BacTiter-Glo ATP, 48 h; yeast lacking PDR1 and PDR3 efflux regulators | hit rate 0.32% among 310,000 | inhibition, % at 9.4 µM | AID 504621;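 active means every replicate shows inhibition above about 80%, whatever the replicate mean, limit read from the data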
ARNT-TACC3 inh: disruptors of human ARNT/TACC3 interaction | Q9Y6A5 | AlphaScreen His-ARNT PAS-B/GST-TACC3 binding, luminescence; TACC3 fragment carries E629A point mutation | inhibition, % at 9.99 µM | hit rate 0.66% among 390,000;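 active means mean inhibition of replicates at least 50% and at least half of replicates each reaching 50%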
NSD2 HMT inh: NSD2 (human) methyltransferase inhibition; NSD2 peptide methylation, AlphaScreen, 120 min; O96028; inhibition, % at 12.5 µM; hit rate 0.54% among 310,000; in the data active means inhibition above about 50%
SIRT5 inh: inhibitors of human sirtuin-5 desuccinylase; Q9NXA8; Purified SirT5, succinyl-peptide AMC, trypsin-coupled fluorescence; inhibition, % at 15 µM; hit rate 1.1% among 330,000; AID 652115; in the data active means inhibition above about 15%
Target sequence (Q9NXA8 whole entry, looked up): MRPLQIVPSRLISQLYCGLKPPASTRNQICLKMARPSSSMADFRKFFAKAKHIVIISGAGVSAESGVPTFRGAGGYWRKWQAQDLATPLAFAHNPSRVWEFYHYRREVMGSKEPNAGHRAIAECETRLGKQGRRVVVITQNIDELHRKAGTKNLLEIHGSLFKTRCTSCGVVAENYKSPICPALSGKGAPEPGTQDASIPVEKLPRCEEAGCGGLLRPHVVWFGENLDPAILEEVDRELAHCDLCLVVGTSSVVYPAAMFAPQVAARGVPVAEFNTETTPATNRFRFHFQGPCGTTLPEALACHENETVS
A number is an active result; n = inactive; x = not tested or not shown.

SMILES	Casp6 inh	PfHsp90 set2	ARNT-TACC3 inh	NSD2 HMT inh	SIRT5 inh
CCOC(=O)c1nn(-c2ccccc2)cc1O	n	n	n	n	28
O=[N+]([O-])c1ccc2nc(-c3ccccc3[N+](=O)[O-])[nH]c2c1	38.4	n	n	n	n
CCCCCCOc1ccc(N2C(=O)CC(N3CCC(C(=O)OCC)CC3)C2=O)cc1 (centres undefined)	x	106.4	n	x	x
CCOC(=O)C1=C(COC(=O)/C=C/c2ccco2)NC(=O)NC1C (centres undefined)	61	n	n	n	n
CCc1cccc(CC)c1NC(=S)N1CCn2cccc2C1c1ccncc1 (centres undefined)	n	n	n	n	17
COc1ccc(-c2ccc3c(c2)[C@H]2[C@H](CCN2S(=O)(=O)c2ccc(OC)cc2)[C@@H](CO)N3)cc1	x	x	n	x	x
Cc1ccc(S(=O)(=O)N(C)C[C@H]2OCCCC[C@H](C)Oc3ccc(NS(=O)(=O)c4ccc(F)cc4)cc3C(=O)N([C@@H](C)CO)C[C@@H]2C)cc1	n	x	n	x	n
O=C(C[C@@H]1C[C@H]2c3cc(NC(=O)C4CCOCC4)ccc3O[C@H]2[C@H](CO)O1)NCc1ccc(Cl)cc1	n	x	n	x	n
CNC[C@H]1Oc2ccc(NS(=O)(=O)c3cccs3)cc2C(=O)N([C@@H](C)CO)C[C@H]1C	n	x	n	x	n
O=C(N[C@@H]1CC[C@H](CCNC(=O)C2CCCC2)O[C@@H]1CO)c1ccncc1	n	x	n	x	n
Clc1nccc(N2CCN(c3ccccc3Cl)CC2)n1	n	x	x	n	18
O=C(Cc1ccc([N+](=O)[O-])cc1)c1c(O)cc(O)cc1O	41	n	n	n	n
C[C@@H]1CN([C@H](C)CO)C(=O)c2cc(C#CC3CC3)cnc2O[C@@H]1CN(C)Cc1ccccc1C(=O)O	n	x	n	x	n
COc1ccc(-c2nn(-c3ccccc3)cc2CO)cc1	x	x	n	n	x
CC(C)CC#Cc1ccc2c(c1)O[C@H](CN(C)C(=O)NC1CCCC1)[C@@H](C)CN([C@@H](C)CO)S2(=O)=O	n	x	n	x	19
O=C(C[C@H]1C[C@@H]2c3cc(NC(=O)C4CCC4)ccc3O[C@@H]2[C@@H](CO)O1)NCc1cccc(F)c1	n	x	n	x	n
O=C(N/N=C/c1ccccn1)c1cc(-c2ccc(Cl)cc2)nc2ccccc12	n	99	n	n	n
COc1ccc(S(=O)(=O)N(C)C[C@@H]2OCCCC[C@H](C)Oc3ccc(NS(=O)(=O)c4ccc(F)cc4)cc3C(=O)N([C@H](C)CO)C[C@H]2C)cc1	n	x	n	x	19
Cc1csc(=O)n1CCC(=O)OCc1nnc(-c2ccc([N+](=O)[O-])cc2)o1	52	n	n	n	n
O=C(Nc1nc(-c2ccccn2)cs1)C1CC1	n	n	x	x	n
CN(C)CCCNC(=O)[C@H]1[C@H](CO)[C@H]2Cn3c(ccc(-c4ccncc4)c3=O)[C@@H]1N2C(=O)CC1CC1	n	x	n	x	n
S=C(NCCCN1CCOCC1)Nc1cccc(-c2nnc3n2CCCCC3)c1	n	n	n	n	16
Cc1ccc(S(=O)(=O)N(C)C[C@@H]2OCCCC[C@H](C)Oc3ccc(NS(=O)(=O)c4ccc(F)cc4)cc3C(=O)N([C@@H](C)CO)C[C@H]2C)cc1	n	x	n	x	19
O=C(O)CN1CCN(CC(=O)O)CCN(CC(=O)O)CCN(CC(=O)O)CC1	x	n	60	x	n
COc1cccc(N2CC(C(=O)Nc3nnc(SCC(=O)N4CCCC4)s3)CC2=O)c1 (centres undefined)	n	n	n	n	17.0
SMILES	Casp6 inh	PfHsp90 set2	ARNT-TACC3 inh	NSD2 HMT inh	SIRT5 inh
COCc1c(C(=O)N/N=C\c2ccccn2)nnn1-c1nonc1N	n	n	74.5	n	n
CN(Cc1ccccc1)C(=O)c1[nH]cnc1C(=O)Nc1ccc(Br)cc1F	n	x	x	x	18
O=C(N/N=C/c1ccccc1O)C(=O)N1CCCCCC1	n	n	67	n	n
COc1ccc(S(=O)(=O)Nc2ccc3c(c2)C(=O)N([C@H](C)CO)C[C@H](C)[C@H](CN(C)Cc2ccc4c(c2)OCO4)O3)cc1	n	x	n	x	16.3
COc1cc(Cl)c(C)cc1NC(=O)c1ccc2c(SCC(=O)O)c3c(nc2c1)CCCC3	n	n	n	x	n
O=C(O)c1cnn(-c2nc(-c3cccc(F)c3)cs2)c1C(F)(F)F	n	n	n	n	n
CC(C)NC(=O)Nc1ccc2c(c1)C(=O)N([C@H](C)CO)C[C@@H](C)[C@H](CN(C)C)OCCCC[C@@H](C)O2	n	x	n	x	n
O=C(Oc1c(Cl)cc(Cl)c2cccnc12)c1cccc([N+](=O)[O-])c1	x	107	n	x	x
CN1C(=O)c2cc(NC(=O)c3cccs3)ccc2OC[C@H]2O[C@H](CC(=O)N3CCOCC3)CC[C@@H]21	n	x	n	x	17
O=C(CN1CCOCC1)N[C@@H]1CC[C@@H](CCNC(=O)C2CCC2)O[C@@H]1CO	n	x	n	x	n
CCS(=O)(=O)N1CC2(CN(Cc3ccc4c(c3)OCO4)[C@@H](CO)c3c2c2ccc(OC)cc2n3C)C1	n	x	x	x	n
COc1cccc(NC(=O)N2CC(=O)N3[C@@H](CO)[C@H](c4ccc(C#CCC5CCCC5)cc4)[C@@H]3C2)c1	n	x	x	x	20
COc1ccc2c(CC(=O)Nc3ccccc3OC)coc2c1	n	n	n	n	n
CCOc1c(Cl)cc(CNCc2ccccn2)cc1OC	n	n	48.7	x	n
CO[C@H]1CN(C)C(=O)c2cc(NC(=O)C3CCC3)ccc2OC[C@@H](C)N(Cc2nccs2)C[C@H]1C	n	x	n	x	n
O=C(C[C@@H]1CC[C@H](NC(=O)CN2CCOCC2)[C@H](CO)O1)NC1CCCCC1	n	x	n	x	n
COc1cc(/C=N/NC(=O)CC#N)cc(Br)c1O	n	n	58	n	n
CC1(C)CSC(=S)N1S(=O)(=O)c1ccccc1	n	n	64.3	n	n
CNC[C@@H]1Oc2ccc(NC(=O)NC3CCCCC3)cc2C(=O)N([C@H](C)CO)C[C@H]1C	n	x	n	x	n
O=C(Nc1ccc(F)cc1)C1CCN(C(=O)c2ccc(F)cc2)CC1	n	n	n	n	n
Cc1noc(C)c1NC(=O)Nc1ccc2c(c1)C(=O)N([C@@H](C)CO)C[C@H](C)[C@@H](CN(C)S(=O)(=O)c1ccccc1)OCCCC[C@@H](C)O2	n	x	n	x	n
CC1=NOC(=O)/C1=C\c1ccc(-c2ccc(Br)cc2C(=O)O)o1	n	n	n	n	n
C/C=C/c1ccc([C@@H]2[C@@H](CNC(=O)CC)N(Cc3ccccn3)[C@H]2CO)cc1	x	x	n	x	n
CC1(C)Cc2c(C#N)c(NCc3ccco3)nc(-c3ccco3)c2CO1	x	n	n	n	x
COc1ccc(-c2ccc(/C=N/N3C(=O)C4C5C=CC(C6CC56)C4C3=O)o2)c([N+](=O)[O-])c1 (centres undefined)	x	n	x	n	x
CC(C)(C)NC(=O)CSc1nc2cccnc2n1C1CCCCC1	n	n	n	n	20
COc1ccc2c3c([nH]c2c1)[C@H](CO)N(C(=O)c1ccc(F)cc1)CC31CN(C(=O)NC(C)C)C1	n	x	x	x	n
COc1ccc(CN(C)C[C@@H]2Oc3ccc(NS(=O)(=O)c4cn(C)cn4)cc3CC(=O)N([C@@H](C)CO)C[C@H]2C)cc1	n	x	n	x	n
Cc1ccccc1-c1nc(CS(=O)(=O)CC(=O)NCCN2CCCC2)c(C)o1	36	n	n	x	n
